# Laboratory results as given in PubChem BioAssay (NCATS).
# Activity calls are given as the source filed them. Calls follow the shape of the dose curve; as a rule, active = well fitted curve in the direction sought with a large enough effect (not every such curve was filed as active); inconclusive = small, poorly fitted or top-dose-only effect, or effect the other way, or another doubt; inactive = no such curve, though single readings can be large or run the other way.
# Molecular target: Pyruvate kinase PKM (Homo sapiens) (UniProt P14618)
# Sequence (P14618 whole entry, looked up): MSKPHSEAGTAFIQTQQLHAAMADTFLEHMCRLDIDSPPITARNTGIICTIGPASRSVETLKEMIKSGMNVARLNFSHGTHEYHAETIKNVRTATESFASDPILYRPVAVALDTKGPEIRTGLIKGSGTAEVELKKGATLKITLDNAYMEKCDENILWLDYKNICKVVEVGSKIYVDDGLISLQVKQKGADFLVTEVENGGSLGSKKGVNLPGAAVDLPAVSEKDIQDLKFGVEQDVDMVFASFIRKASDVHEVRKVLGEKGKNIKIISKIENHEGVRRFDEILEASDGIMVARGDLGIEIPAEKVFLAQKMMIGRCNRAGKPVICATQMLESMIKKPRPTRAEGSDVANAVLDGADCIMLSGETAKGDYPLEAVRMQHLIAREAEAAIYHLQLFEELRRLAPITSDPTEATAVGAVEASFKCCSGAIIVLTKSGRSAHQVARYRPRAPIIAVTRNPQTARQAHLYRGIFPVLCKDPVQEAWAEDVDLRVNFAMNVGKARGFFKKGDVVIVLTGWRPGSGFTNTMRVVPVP
# Assay: qHTS Assay for Activators of Human Muscle Pyruvate Kinase (AID 954)
# Settings: purified human muscle pyruvate kinase, luciferase-coupled luminescence, 1 h; series mostly up to 57.5 µM
# Experimental: NIH Molecular Libraries Screening Centers Network [MLSCN]
# NIH Chemical Genomics Center [NCGC]
# Wael M. Rabeh, Lyudmila Nedyalkova and Hee-Wan Park [Structural Genomics Consortium, 100 College St. Toronto, Ontario, Canada]
# Human pyruvate kinase muscle 2 enzyme was supplied as a highly purified (>95% pure) preparation by the Structural Genomics Consortium in Toronto (Ontario, Canada) and was assayed for its ability to generate ATP from ADP using phosphoenolpyruvate (PEP) as a substrate. ATP generation was detected in a coupled reaction by luciferase-mediated luminescence, an ATP-dependent process. Pyruvate kinase substrates, PEP and ADP, were present in the assay at Km and approximately […]-fold below Km respectively. The enzyme was assayed at an intermediate level of activity to screen for inhibitors and activators.
# NCGC Assay Protocol Summary:
# Three uL of substrate mix (final concentration, 50 mM imidazole pH 7.2, 50 mM KCl, 7 mM MgCl2, 0.5 mM PEP, 0.1 mM ADP, 0.01% Tween 20, 0.05% BSA) was dispensed into 1536 well plates. 23 nL of compound were delivered by a pin tool and 1 uL of enzyme mix (final concentration, 0.1 nM pyruvate kinase, 50 mM imidazole pH 7.2, 0.05% BSA) was added. Plates were incubated at room temperature for 1 hour. Two uL of detection and kinase stop mix (PKLight, Cambrex) was added, the plates centrifuged, and luminescence read by a ViewLux (Perkin Elmer) at 5 second exposure/plate. Data were normalized to the uninhibited and AC100 inhibition (no enzyme or 110 uM N-methyl-2,3-diphenyl-1,2,4-thiadiazol-5-imine; CID: 682802; LOPAC-S-4063). To monitor activation, 0.3 nM pyruvate kinase was included in one control column.
row,SMILES,outcome
1,NC[C@H](O)c1ccc(O)c(O)c1,inactive
2,Nc1ccc(S(=O)(=O)Nc2ccnn2-c2ccccc2)cc1,inactive
3,NC(N)=NC(=O)c1nc(Cl)c(N)nc1N,inactive
4,CCCCNc1cc(C(=O)O)cc(S(N)(=O)=O)c1Oc1ccccc1,inactive
5,CC(C)(Sc1ccc(CCN(CCCCC2CCCCC2)C(=O)NC2CCCCC2)cc1)C(=O)O,inactive
6,CC(=O)Oc1ccccc1C(=O)O,inactive
7,NCCc1ccc(O)c(O)c1,inactive
8,Nc1nc2ccc(OC(F)(F)F)cc2s1,inactive
9,NNCCc1ccccc1,inactive
10,O=NN(CCCl)C(=O)NCCCl,inactive
11,O=C1CCc2cc(OCCCCc3nnnn3C3CCCCC3)ccc2N1,inactive
12,NC(=O)c1cnccn1,inactive
13,N[C@@H]1CONC1=O,inactive
14,Nc1nc2c(ncn2COCCO)c(=O)[nH]1,inactive
15,O=c1n(CCCN2CCN(c3cccc(Cl)c3)CC2)nc2ccccn12,inactive
16,Cc1oncc1C(=O)Nc1ccc(C(F)(F)F)cc1,inactive
17,Cc1[nH]c(=O)c(C#N)cc1-c1ccncc1,inactive

row,SMILES,outcome
1,C1COC(NC(C2CC2)C2CC2)=N1,inactive
2,Clc1cccc(Cl)c1NC1=NCCN1,inactive
3,C[C@]12CCC(=O)C=C1CC[C@@H]1[C@@H]2[C@@H](O)C[C@@]2(C)[C@H]1CC[C@]2(O)C(=O)CO,inactive
4,Cc1cn[nH]c1,inactive
5,Cc1ccc(N(CC2=NCCN2)c2cccc(O)c2)cc1,inactive
6,Cc1[nH]c(=O)c(C#N)cc1-c1ccc2nccn2c1,inactive
7,CC(C)NCC(O)COc1ccc(COCCOC(C)C)cc1 (centres undefined),inactive
8,CCOC(=O)N1CCC(=C2c3ccc(Cl)cc3CCc3cccnc32)CC1,inactive
9,CNC[C@H](O)c1cccc(O)c1,inactive
10,N=c1nc(N2CCCCC2)cc(N)n1O,inactive
11,NS(=O)(=O)c1cc2c(cc1Cl)NC=NS2(=O)=O,inactive
12,O=c1[nH]cnc2[nH]ncc12,inactive
13,CCOC(=O)C1=C[C@@]2(CC)CCCN3CCc4c(n1c1ccccc41)[C@H]32,inactive
14,CN1CCN(CCCN2c3ccccc3Sc3ccc(C(F)(F)F)cc32)CC1,inactive
15,Cn1cnc([N+](=O)[O-])c1Sc1ncnc2nc[nH]c12,inactive
16,CCCC(CCC)C(=O)O,inactive
17,OC(CN1CCC(Cc2ccc(F)cc2)CC1)c1ccc(Cl)cc1 (centres undefined),inactive
